Hits are enriched below; roughly 19% of the tested compounds scored in any of these assays.
DT40 TDP1 CPT: DT40-hTDP1 cell growth loss with CPT | chicken DT40 Tdp1-/-;hTDP1 cells + 20 nM CPT, ATP luminescence, 48 h | Potency, µM (titrated, usually from 46.2 µM), without a hit: at the highest dose activity change, negative = growth inhibition, actives largely listed as inhibitors | hit rate 12% among 420,000 | AID 686979; note: potency is the fitted concentration of half-maximal effect; % is set by controls: 0 for no effect and ±100 for the full control effect; nearly all actives have a fitted effect of over 55% in size
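Chicken DT40 Tdp1-/- cells stably complemented with human TDP1 were seeded at 400 cells/well in medium containing 20 nM camptothecin, exposed to pin-transferred compounds, and grown at 37 °C for at least 48 hr. Viability was read as ATP luminescence.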
IL1B secr inh: blocks inflammasome-driven IL-1 beta release; AID 743279; THP-1 LPS/ATP IL-1B secretion, AlphaLISA, 16 h; stronger effect = lower value; activity change, % at 57.5 µM; hit rate 4.7% among 360,000; in the data active = activity change below about -50%; inconclusive = mostly about -30% to -49%; note: % is set by controls: 0 for no effect and ±100 for the full control effect
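THP-1 cells pretreated 1 hr with compounds (up to 57.5 uM final), then stimulated with LPS (250 ng/mL final) plus ATP (1.25 mM final); secreted IL-1B measured by AlphaLISA after 16 hr, decreased signal indicating inhibition.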
HepG2 tox: HepG2 cytotoxicity, counter-screen for TGF-b inhibitors; AID 588856; HepG2 CAGA-GFP viability, ATP luminescence, 18 h; hit rate 0.76% among 410,000; Potency, µM (titrated, usually from 46.1 µM), without a hit: at the highest dose activity change, negative = cytotoxicity, usual class: cytotoxic; note: potency is the fitted concentration of half-maximal effect
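HepG2 CAGA-GFP cells (1000/well, DMEM with 1% FBS) received compound, then TGF-beta at 500 pg/mL final, and were incubated 18 hours at 37 degrees C. Viability was read by CellTiter-Glo luminescence. Media-only wells were set as complete cell-killing and DMSO as no toxicity.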
DT40 TDP1 no CPT: qHTS for Inhibitors of human tyrosyl-DNA phosphodiesterase 1 (TDP1): qHTS in cells in absence of CPT; DT40 Tdp1-/- hTDP1 cells, no CPT, ATP luminescence, 48 h; Potency, µM (series often up to 46.2 µM), inactives show at the top dose activity change, negative = growth inhibition, actives largely listed as inhibitors; hit rate 15% among 420,000; note: potency is the fitted concentration of half-maximal effect; % is set by controls: 0 for no effect and ±100 for the full control effect; nearly all actives have a fitted effect of over 55% in size
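Chicken DT40 Tdp1-/- cells complemented with human TDP1, screened without camptothecin (DMSO vehicle only), 400 cells/well. Compounds pin-transferred, cells incubated at 37 °C for at least 48 hr. Growth read as ATP-dependent luminescence (CellTiter-Glo, 30 min at RT).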
ASM inhibitor: inhibitors of human secretory acid sphingomyelinase; placental ASM, HMU-PC fluorogenic substrate, 60 min; Potency, µM (series often up to 57.5 µM), inactives show top-dose activity change, negative = inhibition, usual class: inhibitors; hit rate 0.006% among 340,000; AID 504937; note: potency is the fitted concentration of half-maximal effect
Target sequence (P17405 47-631 limits assumed): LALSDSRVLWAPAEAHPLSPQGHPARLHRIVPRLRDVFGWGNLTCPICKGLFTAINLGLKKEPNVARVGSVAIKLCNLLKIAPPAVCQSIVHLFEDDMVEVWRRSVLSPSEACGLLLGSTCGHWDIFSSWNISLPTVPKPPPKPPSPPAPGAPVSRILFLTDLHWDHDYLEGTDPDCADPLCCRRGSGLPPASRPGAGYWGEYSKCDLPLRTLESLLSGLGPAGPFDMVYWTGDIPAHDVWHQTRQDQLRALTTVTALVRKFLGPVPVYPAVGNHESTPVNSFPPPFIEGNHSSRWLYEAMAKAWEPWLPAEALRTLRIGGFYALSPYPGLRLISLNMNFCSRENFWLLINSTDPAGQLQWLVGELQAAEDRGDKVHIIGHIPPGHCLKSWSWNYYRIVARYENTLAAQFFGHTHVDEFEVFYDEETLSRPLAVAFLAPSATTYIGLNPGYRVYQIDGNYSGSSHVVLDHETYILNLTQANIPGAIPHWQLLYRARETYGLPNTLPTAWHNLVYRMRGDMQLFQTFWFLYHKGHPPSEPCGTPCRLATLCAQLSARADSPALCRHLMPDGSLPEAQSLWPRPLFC
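Human placenta-derived ASM preincubated with compound 10 min at room temperature, then reacted with 9 uM (final) fluorogenic HMU-PC substrate for 60 min at 37 C. Stop solution raises pH to 10; fluorescence read at Ex 386/Em 447 nm.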
TGFb SMAD3 inh: blocks TGF-b signaling; Potency, µM (titrated, usually from 46.1 µM), without a hit: top-dose activity, negative = inhibition, usual class: inhibitors; hit rate 1.2% among 410,000; HepG2 CAGA-GFP TGF-b/SMAD3 reporter, GFP fluorescence, 18 h; TGF-beta stimulated, 500 pg/mL final; note: potency is the fitted concentration of half-maximal effect; % is set by controls: 0 for no effect and ±100 for the full control effect; nearly all actives have a fitted effect of over 65% in size
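Inhibition was scored as loss of TGF-beta-induced (500 pg/mL final, 18 hours, 37 degrees C) GFP in HEPG2 cells carrying a CAGA-GFP reporter, in DMEM with 1% FBS. Well GFP was summed per cell; Activity was normalised to unstimulated and stimulated DMSO wells, then concentration-response fitting.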
Active calls of the source: *. Unless noted, calls come from the whole dose curve; as a rule, active = well fitted curve in the direction sought with a large enough effect; inconclusive = small, poorly fitted or top-dose-only effect, or another doubt; inactive = no such curve, though single readings can be large; an effect the other way counts as inactive or inconclusive.

For CCOC(=O)[C@]12Cc3ccccc3[C@H]1N(Cc1ccccc1)C(=O)c1ccccc12 the results were DT40 TDP1 CPT inconclusive, IL1B secr inh -7.0, HepG2 tox -30.3%, DT40 TDP1 no CPT inconclusive, ASM inhibitor 3.1% and TGFb SMAD3 inh -25.7%.
O=C1NC(=S)NC(=O)C1Cc1ccccc1 was read as DT40 TDP1 CPT 0.1%, IL1B secr inh -11.3, HepG2 tox -20.4%, DT40 TDP1 no CPT -8.4%, ASM inhibitor 6.2% and TGFb SMAD3 inh -9.8%.
`Cc1cc(NC(=O)CCl)on1` gave DT40 TDP1 CPT inconclusive, IL1B secr inh -105.9*, HepG2 tox -9.7%, DT40 TDP1 no CPT 9.2µM*, ASM inhibitor -2.0% and TGFb SMAD3 inh 0.0%.
For COC(=O)C1=C(c2ccc(S(C)(=O)=O)cc2)C[C@@H]2CC[C@H]1N2C(=O)N1CCC(O)CC1 the results were DT40 TDP1 CPT -1.1%, IL1B secr inh 6.2, HepG2 tox 6.7%, DT40 TDP1 no CPT -11.2%, ASM inhibitor 4.2% and TGFb SMAD3 inh 2.2%.
For Fc1ccc(CCNCc2ccc(Br)cc2)cc1 the results were DT40 TDP1 CPT inconclusive, IL1B secr inh -68.0*, HepG2 tox -64.7%, DT40 TDP1 no CPT inconclusive, ASM inhibitor 2.1% and TGFb SMAD3 inh -28.2%.
`CCCCn1c(NS(=O)(=O)c2ccc(C)cc2)c(C(=O)OCC)c2nc3ccccc3nc21` gave DT40 TDP1 CPT inconclusive, IL1B secr inh -6.6, HepG2 tox -1.5%, DT40 TDP1 no CPT inconclusive, ASM inhibitor inactive and TGFb SMAD3 inh -8.4%.
`COC(=O)C1=C(c2ccc(F)cc2OCc2ccccc2)C[C@@H]2CC[C@H]1N2C(=O)NCc1ccc(OC)cc1` gave DT40 TDP1 CPT inconclusive, IL1B secr inh inconclusive, HepG2 tox 6.3%, DT40 TDP1 no CPT inconclusive, ASM inhibitor -0.9% and TGFb SMAD3 inh 9.7%.
Screening CCOC(=O)[C@]12Cc3ccccc3[C@H]1N(CCC(=O)OC)C(=O)c1ccccc12 returned DT40 TDP1 CPT 18.4µM* and DT40 TDP1 no CPT 16.4µM*.
`c1cc2c(cc1[C@H]1OC[C@@H]3[C@H]1CO[C@H]3c1ccc3c(c1)OCO3)OCO2` gave DT40 TDP1 CPT -45.4% and DT40 TDP1 no CPT -39.1%.
COC(=O)C12CCc3cc(OC)ccc3C1=CC(=O)C2 (stereo unspecified) was read as DT40 TDP1 CPT 11.5%, IL1B secr inh -0.7, HepG2 tox -3.1%, DT40 TDP1 no CPT inconclusive and TGFb SMAD3 inh -1.6%.
Screening Cn1nc(-c2ccc(C(=O)Nc3ccc(OC(F)(F)F)cc3)cc2)c2ccccc2c1=O returned DT40 TDP1 CPT 9.2µM*, HepG2 tox -19.6%, DT40 TDP1 no CPT 16.4µM* and TGFb SMAD3 inh inconclusive.
For COC(=O)C1=C(c2ccc(S(C)(=O)=O)cc2)C[C@@H]2CC[C@H]1N2C(=O)N1CCCC1 the results were DT40 TDP1 CPT -16.5%, IL1B secr inh -17.2, HepG2 tox -7.1%, DT40 TDP1 no CPT 3.6%, ASM inhibitor 1.3% and TGFb SMAD3 inh 12.0%.
`CC(C)=CCCC1(C)C=Cc2c(O)c3c(c(CC=C(C)C)c2O1)OC12C(=CC4CC1C(C)(C)OC2(C/C=C(/C)C(=O)O)C4O)C3=O` (stereo unspecified) gave DT40 TDP1 CPT 4.61µM* and DT40 TDP1 no CPT 3.66µM*.
For CC(C)CCn1c(N)c(C(=O)OCC2CCCO2)c2nc3ccccc3nc21 (stereo unspecified) the results were DT40 TDP1 CPT inconclusive, IL1B secr inh -20.6, HepG2 tox -24.5%, DT40 TDP1 no CPT inconclusive, ASM inhibitor inactive and TGFb SMAD3 inh inconclusive.
Screening CCOC(=O)C1=C(N)OC2=C(C(=O)CC(C)(C)C2)C12C(=O)Nc1ccccc12 (stereo unspecified) returned DT40 TDP1 CPT -23.5%, IL1B secr inh 28.4, HepG2 tox 6.4%, DT40 TDP1 no CPT 1.5%, ASM inhibitor 2.1% and TGFb SMAD3 inh -2.3%.
Screening C[N+]1(CC(COCc2ccccc2)OC(=O)Cc2ccccc2)CCOCC1 (stereo unspecified) returned DT40 TDP1 CPT -1.5%, IL1B secr inh 0.0, HepG2 tox -25.3%, DT40 TDP1 no CPT -3.4%, ASM inhibitor 8.8% and TGFb SMAD3 inh -2.6%.
Screening COc1ccccc1-n1c(/C=C/c2ccccn2)nc2ccccc2c1=O returned DT40 TDP1 CPT inconclusive, HepG2 tox -3.7%, DT40 TDP1 no CPT inconclusive, ASM inhibitor -0.7% and TGFb SMAD3 inh -2.6%.
`Fc1ccccc1CNCCc1c[nH]c2ccccc12` gave DT40 TDP1 CPT 16.4µM*, IL1B secr inh -29.1, HepG2 tox -18.0%, DT40 TDP1 no CPT inconclusive, ASM inhibitor -0.3% and TGFb SMAD3 inh 9.7%.
`COC(=O)C1=C(c2ccccc2)C[C@@H]2CC[C@H]1N2C(=O)N1CCCC1` gave DT40 TDP1 CPT inconclusive, IL1B secr inh 4.1, HepG2 tox -0.3%, DT40 TDP1 no CPT 16.4µM*, ASM inhibitor -1.6% and TGFb SMAD3 inh inconclusive.
Screening Cc1ccc(CN2C3CCCC2CC(NC(=O)Nc2cccc(F)c2)C3)cc1 (stereo unspecified) returned DT40 TDP1 CPT inconclusive, IL1B secr inh -69.7*, HepG2 tox -52.0%, DT40 TDP1 no CPT 14.6µM*, ASM inhibitor -0.1% and TGFb SMAD3 inh 0.3%.
For O=C(CCn1c(=O)oc2ccccc21)N1CCN(C(c2ccccc2)c2ccccc2)CC1 the results were DT40 TDP1 CPT 16.4µM*, IL1B secr inh -64.6*, HepG2 tox -0.7%, DT40 TDP1 no CPT inconclusive, ASM inhibitor -0.4% and TGFb SMAD3 inh -23.6%.
Screening COc1cccc(CNCCc2ccccc2)c1OC returned DT40 TDP1 CPT 4.5%, IL1B secr inh -3.8, HepG2 tox 3.4%, DT40 TDP1 no CPT -20.3%, ASM inhibitor 3.4% and TGFb SMAD3 inh 0.8%.
For Cc1cccc(NC(=O)C2CCCN(S(=O)(=O)c3ccc4c(c3)oc(=O)n4C)C2)c1 (stereo unspecified) the results were DT40 TDP1 CPT inconclusive, IL1B secr inh -6.8, HepG2 tox 14.7%, DT40 TDP1 no CPT inconclusive, ASM inhibitor -3.7% and TGFb SMAD3 inh 5.2%.

Bioassay records from PubChem.
